Measurements reported in PubChem BioAssay (NCATS).
Results filed as inconclusive are left out. Activity calls are given as the source filed them. Unless noted, the call rests on the fitted dose curve; in most records, active means well fitted curve in either direction with a large enough effect (not every such curve was filed as active); inconclusive means small, poorly fitted or top-dose-only effect, or another doubt; inactive means flat fitted curve, though single readings scatter.

Legend:
[1] = AP1 Signaling Pathway (AID 357); conditions: ME-180 AP-1-bla reporter, EGF-induced, beta-lactamase ratio, 5 h;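 further: ME-180 reporter cells stimulated with EGF at its EC50 level; on the % scale 0 is the no-effect control and ±100 the full control effect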
Summary of the method: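 AP-1-bla ME-180 cells, Opti-MEM + 0.5% dialyzed FBS, plated overnight 37 °C. Cpd titration + EC50 EGF, 5 h 37 °C. CCF4 2.5 h RT; ex 405, em 460/530 ratio → %activity, AC50.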

[2] = molecular target: Cytochrome P450 1A2 (Homo sapiens) (UniProt P05177); assay: p450-cyp1a2 (AID 410; calls by dose curve; further: potency means the concentration at half of the fitted maximal effect;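 on activity change, negative = inhibition: -100% = full effect of reference inhibitor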)
Chain of Cytochrome P450 1A2 (Homo sapiens) (P05177 whole entry, looked up): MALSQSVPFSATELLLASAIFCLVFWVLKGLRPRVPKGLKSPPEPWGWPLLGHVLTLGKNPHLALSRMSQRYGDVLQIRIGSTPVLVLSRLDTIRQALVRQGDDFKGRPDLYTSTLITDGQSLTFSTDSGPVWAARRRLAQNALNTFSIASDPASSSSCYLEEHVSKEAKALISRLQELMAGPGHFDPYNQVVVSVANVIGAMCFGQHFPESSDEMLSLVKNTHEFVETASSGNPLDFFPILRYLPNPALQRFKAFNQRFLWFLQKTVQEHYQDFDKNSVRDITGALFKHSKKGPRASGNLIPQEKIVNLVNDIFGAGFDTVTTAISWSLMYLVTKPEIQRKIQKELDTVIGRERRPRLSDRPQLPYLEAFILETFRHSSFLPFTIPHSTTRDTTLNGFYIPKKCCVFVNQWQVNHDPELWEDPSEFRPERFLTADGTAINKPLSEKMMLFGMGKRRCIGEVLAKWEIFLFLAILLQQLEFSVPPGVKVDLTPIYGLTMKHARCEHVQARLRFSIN
Summary of the method: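 O-Demethylation of luciferin 6' methyl ether by human CYP1A2 is monitored as luciferase luminescence. Substrate sits at Km (100uM); enzyme is 20nM. Values are scaled to 57 uM furafylline as maximal inhibition.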

[3] = NFAT Signaling Pathway (AID 444); conditions: Jurkat NFAT-bla M1, carbachol, beta-lactamase ratio, 5 h;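 further: carbachol stimulus at about its EC50 of 1 µM final; on the % scale 0 is the no-effect control and ±100 the full control effect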
Summary of the method: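 Read-out: CCF4 FRET ratio (460 nm/530 nm) after 1 h RT dye loading, used for %activity and AC50 from titration series. Cells: Jurkat NFAT-β-lactamase/M1 line, treated with compound plus 1 uM carbachol for 5 h, 37 °C.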

[4] = Stat Signaling Pathway (AID 446); conditions: ME-180 (cervical carcinoma) SIE beta-lactamase reporter, IL-6 stimulated, 5 h;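 further: ME-180 cervical cancer cells given 40 pM IL-6 alongside compound; SIE-controlled beta-lactamase reporter measured as 460/530 nm FRET emission ratio; on the % scale 0 is the no-effect control and ±100 the full control effect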
Summary of the method: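 Overnight-plated ME-180 cells bearing a STAT Inducible Element beta-lactamase reporter; 5 h co-exposure to compound and 40 pM IL-6; values normalized to 300 pM IL-6 and 125 nM JAK inhibitor controls.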

[5] = molecular target: Glucocorticoid receptor (Homo sapiens) (UniProt P04150); assay: GR-GFP Redistribution (AID 450;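 active means compounds whose dose series gives a full or clear partial fitted curve of increased nuclear translocation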; further: potency means the concentration at half of the fitted maximal effect); conditions: U2OS GR-GFP nuclear translocation, laser cytometry, 2 h
Chain of Glucocorticoid receptor (Homo sapiens) (P04150 whole entry, looked up, the tested form may be a part): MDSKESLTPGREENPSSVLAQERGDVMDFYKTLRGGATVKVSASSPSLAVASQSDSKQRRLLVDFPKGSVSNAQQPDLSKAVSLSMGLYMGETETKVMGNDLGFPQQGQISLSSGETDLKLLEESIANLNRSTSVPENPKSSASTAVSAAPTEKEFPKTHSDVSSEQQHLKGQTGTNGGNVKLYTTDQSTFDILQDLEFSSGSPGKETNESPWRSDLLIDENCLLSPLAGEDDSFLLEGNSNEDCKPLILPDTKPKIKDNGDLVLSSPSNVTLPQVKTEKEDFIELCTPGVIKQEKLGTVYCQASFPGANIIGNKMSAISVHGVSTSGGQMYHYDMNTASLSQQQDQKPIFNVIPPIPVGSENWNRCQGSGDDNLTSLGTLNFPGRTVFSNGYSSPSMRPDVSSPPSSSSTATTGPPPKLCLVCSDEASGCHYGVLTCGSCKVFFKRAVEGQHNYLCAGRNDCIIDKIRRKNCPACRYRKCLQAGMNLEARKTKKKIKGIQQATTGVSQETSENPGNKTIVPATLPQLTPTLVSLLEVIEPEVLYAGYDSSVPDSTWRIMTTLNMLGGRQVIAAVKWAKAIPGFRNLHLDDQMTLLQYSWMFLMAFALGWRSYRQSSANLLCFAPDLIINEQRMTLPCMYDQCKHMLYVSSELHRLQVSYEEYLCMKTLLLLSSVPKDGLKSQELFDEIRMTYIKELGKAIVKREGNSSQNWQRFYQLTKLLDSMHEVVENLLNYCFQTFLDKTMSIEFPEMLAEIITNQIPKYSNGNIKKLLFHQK

[6] = molecular target: Glucocorticoid receptor (Homo sapiens) (UniProt P04150); assay: GR-EFC Redistribution (AID 451; calls by dose curve; further: potency means the concentration at half of the fitted maximal effect); conditions: CHO-K1 GR-EFC translocation, beta-gal luminescence, 2 h
Summary of the method: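 Translocation of GR-ED fusion to nuclear EA restores b-gal, read by luminescence after 1 h room-temperature detection. Engineered CHO-K1 biosensor cells, 1,000/well, exposed 2 h at 37 C to titrations up to 46 uM final.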

[7] = molecular target: Mitogen-activated protein kinase 10 (Mus musculus) (UniProt Q61831); assay: JNK3 AlphaScreen Assay (AID 530);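 further: kinase came from lysate of stimulated human HepG2 cells; signal reports phosphorylation of biotinylated GST-cJun 1-79 at Ser73 with 10 µM ATP; on the % scale 0 is the no-effect control and ±100 the full control effect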
Summary of the method: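 qHTS titrations with 15 min compound pre-incubation before adding ATP (10 uM final). Read-out: AlphaScreen of Ser73-phosphorylated biotin-GST-cJun using HepG2 lysate JNK3 activated by IL-1β and TNFα.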

[8] = molecular target: 3',5'-cyclic-AMP phosphodiesterase 4B (Homo sapiens) (UniProt Q07343); assay: qHTS Assay for Inhibitors of PDE-IV (AID 607; active means well fitted activation curve with a large enough effect in the main read-out, with a control signal flat, not every such curve was filed as active; further: % of control where 0% means no effect)
Chain of 3',5'-cyclic-AMP phosphodiesterase 4B (Homo sapiens) (Q07343 whole entry, looked up): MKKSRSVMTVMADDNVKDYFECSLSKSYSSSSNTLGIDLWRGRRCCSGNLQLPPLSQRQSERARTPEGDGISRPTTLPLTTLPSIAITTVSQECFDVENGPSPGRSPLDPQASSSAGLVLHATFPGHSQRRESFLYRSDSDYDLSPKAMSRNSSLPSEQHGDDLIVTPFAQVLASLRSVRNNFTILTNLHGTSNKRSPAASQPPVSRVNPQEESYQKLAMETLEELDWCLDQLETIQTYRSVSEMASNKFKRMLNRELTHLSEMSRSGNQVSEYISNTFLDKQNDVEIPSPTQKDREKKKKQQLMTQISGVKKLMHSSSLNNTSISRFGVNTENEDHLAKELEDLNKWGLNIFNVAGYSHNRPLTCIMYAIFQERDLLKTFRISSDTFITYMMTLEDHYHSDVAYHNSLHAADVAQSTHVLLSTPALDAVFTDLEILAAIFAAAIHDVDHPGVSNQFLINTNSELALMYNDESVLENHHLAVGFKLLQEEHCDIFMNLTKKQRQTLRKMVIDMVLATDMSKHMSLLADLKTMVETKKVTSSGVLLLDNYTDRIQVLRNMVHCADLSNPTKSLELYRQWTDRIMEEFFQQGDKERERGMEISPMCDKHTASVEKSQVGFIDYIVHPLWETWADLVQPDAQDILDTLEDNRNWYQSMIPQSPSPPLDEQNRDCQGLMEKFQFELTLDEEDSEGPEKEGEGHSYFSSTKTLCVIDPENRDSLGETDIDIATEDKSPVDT
Summary of the method: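 Live HEK293 cells with a modified cyclic nucleotide-gated (CNG) channel report intracellular cAMP via membrane-potential dye fluorescence (ex 535/em 590 nm). Endogenous PDE-IV was targeted. Compounds were tested at up to 22.9 uM final; RO 20-1724 100 uM served as control.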

[9] = molecular target: Guanine nucleotide-binding protein G(i) subunit alpha-1 (Homo sapiens) (UniProt P63096); assay: qHTS Assay for Inhibitors of RGS12 GoLoco Motif Activity (Green Fluorophore) (AID 879; active means well fitted curve in the direction sought with a large enough effect; an effect the other way counts as inactive or inconclusive;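 further: 0% = labeled peptide with Gαi1 and full inhibition = labeled peptide alone without protein; negative values mean loss of peptide binding seen as reduced polarization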)
Chain of Guanine nucleotide-binding protein G(i) subunit alpha-1 (Homo sapiens) (P63096 whole entry, looked up): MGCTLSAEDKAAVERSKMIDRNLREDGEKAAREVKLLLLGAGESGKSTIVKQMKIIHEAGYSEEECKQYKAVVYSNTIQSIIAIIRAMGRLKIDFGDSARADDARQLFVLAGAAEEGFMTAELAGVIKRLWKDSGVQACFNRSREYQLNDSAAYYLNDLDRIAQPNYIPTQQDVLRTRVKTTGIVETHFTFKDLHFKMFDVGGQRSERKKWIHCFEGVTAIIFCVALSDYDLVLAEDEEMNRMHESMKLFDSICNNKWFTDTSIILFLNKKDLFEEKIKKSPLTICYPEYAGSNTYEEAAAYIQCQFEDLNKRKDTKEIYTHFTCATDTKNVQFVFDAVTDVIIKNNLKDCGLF
Summary of the method: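 A drop in FITC polarization marked displacement of the FITC-tagged RGS12 GoLoco peptide (10 nM) from Gαi1 (50 nM). Compounds were incubated 10 min at room temperature in Tris pH 7.5 buffer containing 150 mM NaCl, 0.1 mM GDP and 0.05% NP40; unlabeled peptide titration served as control.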

[10] = qHTS Assay for Identification of Small Molecule Agonists for Thrombopoietin (TPO) Signaling Pathway (AID 917; active means well fitted curve in the direction sought with a large enough effect; an effect the other way counts as inactive or inconclusive; further: on the % scale 0 is the no-effect control and ±100 the full control effect)
Summary of the method: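 Human TPO receptor–transfected Ba/F3 cells (murine, IL-3-dependent) in IL-3-deficient medium; compounds plus TPO at EC50, 26 pM final; 24 hrs, 37 C; GpIIb-luciferase luminescence after 10 min RT detection.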

[11] = molecular target: Pyruvate kinase (Leishmania mexicana) (UniProt Q27686); assay: qHTS Validation Assay for Inhibitors of Leishmania Mexicana Pyruvate Kinase (AID 945; active means well fitted curve in the direction sought with a large enough effect; an effect the other way counts as inactive or inconclusive;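 further: 0% = DMSO only neutral control wells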)
Chain of Pyruvate kinase (Leishmania mexicana) (Q27686 2-499 E452W): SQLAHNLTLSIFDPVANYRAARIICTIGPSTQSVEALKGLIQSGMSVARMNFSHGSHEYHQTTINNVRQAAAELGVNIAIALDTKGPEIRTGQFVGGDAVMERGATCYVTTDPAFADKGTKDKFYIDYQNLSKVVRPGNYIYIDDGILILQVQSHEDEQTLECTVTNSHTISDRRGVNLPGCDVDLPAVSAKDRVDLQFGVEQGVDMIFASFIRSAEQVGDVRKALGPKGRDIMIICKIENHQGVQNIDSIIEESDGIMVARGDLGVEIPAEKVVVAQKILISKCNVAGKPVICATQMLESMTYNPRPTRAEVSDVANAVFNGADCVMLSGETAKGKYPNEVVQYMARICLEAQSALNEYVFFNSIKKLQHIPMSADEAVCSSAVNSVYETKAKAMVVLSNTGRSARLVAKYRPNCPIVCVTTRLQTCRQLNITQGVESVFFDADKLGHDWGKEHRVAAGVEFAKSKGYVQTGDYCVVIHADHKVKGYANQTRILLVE
Summary of the method: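 qHTS eight-point titrations against 0.2 nM LmPYK (E451W) in imidazole buffer pH 7.2 with 0.5 mM PEP, 0.1 mM ADP; 1 h, room temperature. Readout: PKLight luminescence, normalized to neutral DMSO wells.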

[12] = molecular target: Pyruvate kinase PKM (Homo sapiens) (UniProt P14618); assay: qHTS Assay for Activators of Human Muscle Pyruvate Kinase (AID 954; active means well fitted curve in the direction sought with a large enough effect, not every such curve was filed as active;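 further: 0% = uninhibited enzyme and -100% = no enzyme or full thiadiazolimine inhibition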)
Chain of Pyruvate kinase PKM (Homo sapiens) (P14618 whole entry, looked up): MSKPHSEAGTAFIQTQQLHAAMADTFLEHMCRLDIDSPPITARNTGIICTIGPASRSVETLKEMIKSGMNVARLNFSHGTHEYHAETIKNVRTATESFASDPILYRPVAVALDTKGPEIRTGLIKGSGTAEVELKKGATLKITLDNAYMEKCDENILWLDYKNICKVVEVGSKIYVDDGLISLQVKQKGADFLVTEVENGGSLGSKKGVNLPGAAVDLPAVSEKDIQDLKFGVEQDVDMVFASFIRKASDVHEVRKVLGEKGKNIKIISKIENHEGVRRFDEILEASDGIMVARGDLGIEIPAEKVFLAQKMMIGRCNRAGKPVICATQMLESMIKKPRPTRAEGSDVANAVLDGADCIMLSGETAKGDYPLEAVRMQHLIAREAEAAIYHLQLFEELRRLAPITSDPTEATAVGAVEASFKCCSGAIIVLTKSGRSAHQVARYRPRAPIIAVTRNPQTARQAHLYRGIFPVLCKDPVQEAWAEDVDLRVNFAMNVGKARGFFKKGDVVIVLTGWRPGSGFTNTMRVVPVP
Summary of the method: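 Screening used highly purified human pyruvate kinase M2 under submaximal activity, with PEP at its Km and ADP below Km. After an hour at room temperature, ATP was read by luciferase luminescence.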

[13] = molecular target: Alpha-galactosidase A (Homo sapiens) (UniProt P06280); assay: Counterscreen for Glucocerebrosidase Inhibitors: qHTS Assay for Human alpha-Galactosidase at pH 4.5 (AID 992; active means well fitted curve in the direction sought with a large enough effect; an effect the other way counts as inactive or inconclusive; further: 0% is about no effect)
Chain of Alpha-galactosidase A (Homo sapiens) (P06280 whole entry, looked up): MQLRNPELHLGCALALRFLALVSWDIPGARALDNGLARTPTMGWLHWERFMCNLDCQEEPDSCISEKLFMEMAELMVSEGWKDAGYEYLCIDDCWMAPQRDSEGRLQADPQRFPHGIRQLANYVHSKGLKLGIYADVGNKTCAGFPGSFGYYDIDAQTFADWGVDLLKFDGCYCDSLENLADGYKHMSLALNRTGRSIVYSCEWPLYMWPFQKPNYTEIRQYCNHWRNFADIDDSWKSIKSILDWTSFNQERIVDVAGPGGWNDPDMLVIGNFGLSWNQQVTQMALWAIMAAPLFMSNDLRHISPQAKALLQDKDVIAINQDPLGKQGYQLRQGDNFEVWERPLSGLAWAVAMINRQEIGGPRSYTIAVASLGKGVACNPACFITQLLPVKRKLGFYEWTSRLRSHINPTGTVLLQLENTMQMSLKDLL
Summary of the method: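 Each compound is preincubated briefly with 2 nM enzyme before substrate addition (80 uM); plates then sit 20 min at ambient temperature, are quenched with 1M NaOH/1M glycine, and read fluorometrically.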

[14] = molecular target: alpha-glucosidase (Oryza sativa, rice) (UniProt Q653V4); assay: Counterscreen for Glucocerebrosidase Inhibitors: qHTS Assay for Rice alpha-Glucosidase at pH 5.0 (AID 997; active means well fitted curve in the direction sought with a large enough effect; an effect the other way counts as inactive or inconclusive;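 further: 0% = full activity with enzyme and -100% = basal without enzyme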)
Summary of the method: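 Endpoint fluorogenic assay at pH 5.0: compounds (0.7 nM to 77 uM) titrated against 4 nM rice enzyme and 400 uM 4-MU-alpha-glucoside for 20 min at room temperature; NaOH/glycine stop, read ex 365/em 440 nm, Hill-fitted AC50.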

[15] = molecular target: Cytochrome P450 3A4 (Homo sapiens) (UniProt P08684); assay: qHTS Assay for Activators of Cytochrome P450 3A4 (AID 885; active means well fitted curve in the direction sought with a large enough effect; an effect the other way counts as inactive or inconclusive; further: nearly all actives have a fitted effect of over 65% in size)
Chain of Cytochrome P450 3A4 (Homo sapiens) (P08684 whole entry, looked up): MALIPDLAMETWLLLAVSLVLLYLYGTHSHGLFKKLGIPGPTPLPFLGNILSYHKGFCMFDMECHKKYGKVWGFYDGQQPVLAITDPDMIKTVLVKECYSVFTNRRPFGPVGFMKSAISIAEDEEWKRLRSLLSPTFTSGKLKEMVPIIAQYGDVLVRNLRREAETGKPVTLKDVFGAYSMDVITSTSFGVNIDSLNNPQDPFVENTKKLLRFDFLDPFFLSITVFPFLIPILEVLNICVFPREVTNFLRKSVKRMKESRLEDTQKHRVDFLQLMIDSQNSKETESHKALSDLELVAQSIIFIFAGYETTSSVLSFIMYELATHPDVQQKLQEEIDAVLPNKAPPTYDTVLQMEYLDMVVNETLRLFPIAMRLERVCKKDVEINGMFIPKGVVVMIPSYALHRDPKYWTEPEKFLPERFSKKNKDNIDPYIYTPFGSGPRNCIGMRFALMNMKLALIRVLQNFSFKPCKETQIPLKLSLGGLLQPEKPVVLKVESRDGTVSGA
Summary of the method: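 Using 20nM recombinant human CYP3A4 in potassium phosphate (200mM), substrate Luciferin-PPXE at 25uM, luminescent luciferin detection followed a 60-min RT NADPH reaction; data scaled to 57 uM ketoconazole.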

[16] = molecular target: Muscarinic acetylcholine receptor M1 (Rattus norvegicus) (UniProt P08482); assay: qHTS Assay for Antagonists of Acetylcholine Muscarinic M1 Receptor: Measurement of IP-One Response (AID 944; active means well fitted curve in the direction sought with a large enough effect; an effect the other way counts as inactive or inconclusive; further: nearly all actives have a fitted effect of over 75% in size)
Chain of Muscarinic acetylcholine receptor M1 (Rattus norvegicus) (P08482 whole entry, looked up): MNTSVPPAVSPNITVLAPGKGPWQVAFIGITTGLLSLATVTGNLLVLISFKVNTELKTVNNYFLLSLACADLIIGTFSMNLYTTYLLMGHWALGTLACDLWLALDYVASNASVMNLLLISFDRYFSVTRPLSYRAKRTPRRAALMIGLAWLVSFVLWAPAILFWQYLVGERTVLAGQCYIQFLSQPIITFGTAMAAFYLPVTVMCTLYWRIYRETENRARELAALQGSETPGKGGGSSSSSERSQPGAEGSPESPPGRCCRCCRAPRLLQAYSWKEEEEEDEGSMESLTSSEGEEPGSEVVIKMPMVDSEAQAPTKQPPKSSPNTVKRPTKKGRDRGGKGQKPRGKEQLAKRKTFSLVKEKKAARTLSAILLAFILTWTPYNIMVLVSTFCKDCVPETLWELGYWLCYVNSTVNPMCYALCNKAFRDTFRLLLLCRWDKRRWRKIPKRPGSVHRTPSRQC
Summary of the method: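 Antagonist mode with rat M1 receptor transfected into CHO cells. Compound is added first for 10 min, carbachol at its EC80 follows for 30 min, and lysis reagents then allow TR-FRET detection of accumulated IP1.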

[17] = molecular target: Lysosomal acid glucosylceramidase (Homo sapiens) (UniProt P04062); assay: Glucocerebrosidase-p2 (AID 348; in the data active means potency below about 10 µM; further: potency means the concentration at half of the fitted maximal effect); conditions: purified GBA, blue fluorogenic substrate, 40 min
Summary of the method: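 Normal human glucocerebrosidase (0.2 nM) with blue fluorogenic substrate (80 uM final) in citrate/phosphate pH 5.9 with 10mM sodium taurocholate, 0.01% tween-20; 40 min RT, NaOH/glycine stop; fluorescence Ex 365/Em 440; AC50 from a titration from 0.6 nM upwards.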

[18] = molecular target: Muscarinic acetylcholine receptor M1 (Rattus norvegicus) (UniProt P08482); assay: qHTS Assay for Antagonists of Acetylcholine Muscarinic M1 Receptor: Kinetic Measurement of Intracellular Calcium Response (AID 943; active means well fitted curve in the direction sought with a large enough effect; an effect the other way counts as inactive or inconclusive;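 further: Fluo-4 calcium signal as peak divided by basal fluorescence over 4 min; nearly all actives have a fitted effect of over 75% in size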)
Summary of the method: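 Antagonism is measured as inhibition of the carbachol-evoked calcium rise in CHO cells transfected with rat M1. Cells are dye-loaded, exposed to compound for 10 min, then stimulated with 100 nM carbachol (EC80).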

[19] = at 7.69 µM (top of the series) unless noted

O=C(O)CCCC[C@H]1CCSS1
inactive: activity change, negative = inhibition [1, 19] -4.68% [at 38 µM] | Potency [2] | activity change, negative = inhibition [3, 19] -1.58% [at 38 µM] | activity, negative = inhibition [4, 19] -7.28% [at 38 µM] | Potency [5] > 46 µM | Potency [6] > 46 µM | Potency [7] | Potency [8] | outcome [9] | outcome [10] | outcome [11] | outcome [12] | outcome [13] | Potency [14]

Cc1nc2ccccc2nc1-c1ccc(N=[N+]([O-])c2ccc(-c3nc4ccccc4nc3C)cc2)cc1
active: Potency [2] 6.31 µM
inactive: activity change, negative = inhibition [1, 19] 6.31% | activity change, negative = inhibition [3, 19] -3.33% | activity, negative = inhibition [4, 19] -5.62% | Potency [5] > 46 µM | Potency [6] > 9.22 µM | Potency [7] | Potency [8]

CC(C)/C(=N/[N+](C)(C)C)c1ccccc1
inactive: activity change, negative = inhibition [1, 19] 3.83% | activity change, negative = inhibition [2] -16.2% [at 2.29 µM] | activity change, negative = inhibition [3, 19] -1.16% | activity, negative = inhibition [4, 19] 0.141% | Potency [5] > 46 µM | Potency [6] > 9.22 µM | Potency [7] | Potency [8]

NC(=S)NCCC[C@@H](N)C(=O)O
inactive: activity change, negative = inhibition [1, 19] 4.46% [at 38 µM] | Potency [2] | activity change, negative = inhibition [3, 19] 4.17% [at 38 µM] | activity, negative = inhibition [4, 19] -8.44% [at 38 µM] | Potency [5] > 46 µM | Potency [6] > 46 µM | Potency [7] | Potency [8] | outcome [9] | Potency [15] | outcome [10] | Potency [16] | outcome [11] | outcome [12] | outcome [13] | Potency [14]

Nc1nc(-c2ccccc2)c(-c2ccccc2)c(-c2nc(N)nc(-c3ccccc3)c2-c2ccccc2)n1
inactive: activity change, negative = inhibition [1, 19] -1.08% | Potency [2] | activity change, negative = inhibition [3, 19] 16.1% | activity, negative = inhibition [4, 19] 3.19% | Potency [5] > 46 µM | Potency [6] > 9.22 µM | Potency [7] | Potency [8]

C(=C/c1ccccc1)/CN1CCN(C(c2ccccc2)c2ccccc2)CC1
inactive: activity change, negative = inhibition ([1]; at 17.2 µM (top of the series)) -10.7% | activity change, negative = inhibition ([1]; at 38 µM (top of the series)) -3.02% | activity, negative = inhibition ([4]; at 17.2 µM (top of the series)) -6.97% | activity, negative = inhibition ([4]; at 38 µM (top of the series)) 12.7% | Potency [7] | Potency [8]

COc1ncc2nc(-c3cc(F)cc(F)c3)c(=O)n(CCc3ccccc3)c2n1
inactive: Potency [17] > 11.4 µM | Potency [5] > 9.22 µM | Potency [6] > 46 µM | Potency [7]

Cc1nnc(SCC2=C(C(=O)O)N3C(=O)[C@@H](NC(=O)Cn4cnnn4)[C@@H]3SC2)s1
inactive: activity change, negative = inhibition ([1]; at 17.2 µM (top of the series)) 3.67% | activity change, negative = inhibition ([1]; at 38 µM (top of the series)) 2.44% | Potency [2] | activity change, negative = inhibition ([3]; at 17.2 µM (top of the series)) 2.74% | activity change, negative = inhibition ([3]; at 38 µM (top of the series)) -2.96% | activity, negative = inhibition ([4]; at 17.2 µM (top of the series)) 8.89% | activity, negative = inhibition ([4]; at 38 µM (top of the series)) -5.18% | Potency [7] | Potency [8] | outcome [9] | Potency [15] | outcome [10] | Potency [18] | Potency [16] | outcome [12] | outcome [13] | Potency [14]
